Bioassay records deposited in PubChem by National Center for Advancing Translational Sciences (NCATS).
The list is not random: actives were taken first. Their share in the collection is about 2.3%.
Tau fluor cs: counter-screen for tau fibril formation inhibitors; Potency, µM (series often up to 57.7 µM), without a hit: at the highest dose activity change, negative = decrease; 280,000 tested, 0.93% active; tau K18 P301L Alexa594 fluorescence, heparin fibrillization; also: potency is read from the fitted curve at half-maximal effect; nearly all actives have a fitted effect of over 55% in size
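Human K18 P301L tau (15 uM unlabeled plus 0.24 uM Alexa 594-labeled, final) in 100 mM sodium acetate pH 7 was mixed with compound and 20 uM heparin and incubated 6 hr at 37 C.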
Tau FP inhib: blocks human tau fibril formation measured by polarization | Potency, µM (doses to about 57.7 µM), without a hit: top-dose activity, negative = inhibition, hits mostly inhibitors | 280,000 tested, 0.39% active | P10636 | K18 P301L tau heparin fibrillization, Alexa594 FP, 6 h; also: potency is read from the fitted curve at half-maximal effect; nearly all actives have a fitted effect of over 55% in size
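Compound effects on tau fibrillization are measured by Alexa 594 fluorescence polarization (ex 555, em 632 nm). K18 P301L tau is used at 15 uM with 0.24 uM labeled tracer, and 20 uM heparin induces aggregation over 6 hr at 37 C.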
Tau fibril ThT: inhibitors of human tau fibril formation, thioflavin T binding; P10636; recombinant tau K18 P301L, heparin-induced fibrillization, ThT fluorescence; Potency, µM (titrated, usually from 57.4 µM), for the others: at the top dose activity, negative = inhibition, actives largely listed as inhibitors; 270,000 tested, 2.1% active; also: potency is read from the fitted curve at half-maximal effect; nearly all actives have a fitted effect of over 55% in size
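Using a mix of unlabeled (15 uM) and Alexa 594-labeled (0.24 uM) tau K18 P301L, heparin-triggered fibrillization over 6 hr at 37 C was scored by ThT fluorescence.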
USP1 inh: blocks the human USP1/UAF1 deubiquitinase complex; 390,000 tested, 0.23% active; recombinant USP1/UAF1, Ub-Rhodamine cleavage fluorescence; Potency, µM (series often up to 57.1 µM), inactives show top-dose activity change, negative = inhibition, usual class: inhibitors; also: potency is read from the fitted curve at half-maximal effect; nearly all actives have a fitted effect of over 60% in size
Target sequence (O94782 whole entry, looked up): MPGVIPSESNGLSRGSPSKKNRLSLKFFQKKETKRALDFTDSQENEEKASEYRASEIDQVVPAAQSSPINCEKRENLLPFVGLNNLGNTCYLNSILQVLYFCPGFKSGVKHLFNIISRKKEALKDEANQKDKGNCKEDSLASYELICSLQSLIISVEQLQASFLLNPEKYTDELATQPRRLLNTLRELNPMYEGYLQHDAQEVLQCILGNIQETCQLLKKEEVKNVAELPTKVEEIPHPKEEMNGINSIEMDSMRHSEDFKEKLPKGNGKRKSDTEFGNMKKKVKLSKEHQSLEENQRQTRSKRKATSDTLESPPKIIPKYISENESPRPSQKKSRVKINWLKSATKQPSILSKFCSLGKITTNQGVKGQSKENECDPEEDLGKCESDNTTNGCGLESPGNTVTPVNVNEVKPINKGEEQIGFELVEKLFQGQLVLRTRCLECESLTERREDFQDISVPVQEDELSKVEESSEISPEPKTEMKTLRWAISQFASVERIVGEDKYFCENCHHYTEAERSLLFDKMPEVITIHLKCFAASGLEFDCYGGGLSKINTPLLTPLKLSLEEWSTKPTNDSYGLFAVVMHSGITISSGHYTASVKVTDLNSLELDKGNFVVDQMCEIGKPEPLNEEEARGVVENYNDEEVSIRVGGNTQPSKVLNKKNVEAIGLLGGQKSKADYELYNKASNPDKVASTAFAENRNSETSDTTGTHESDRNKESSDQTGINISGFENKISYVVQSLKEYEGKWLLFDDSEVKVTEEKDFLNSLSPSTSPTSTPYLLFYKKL
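USP1/UAF1 complex at 1 nM was preincubated with compound for 15 min at room temperature, then Ub-Rho substrate (150nM final) was added. Fluorescence (480/540 nm) was read kinetically, 6 reads every 60 seconds.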
Coupling enz: inhibits coupling enzyme system, counter-screen for aldolase hits | 290,000 tested, 0.67% active | coupling enzyme system counterscreen, AmpLite Red fluorescence | activity change, negative = inhibition, % at 58.2 µM, hits read low; in the data active = activity change below about -30%
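Coupling enzymes only (glyceraldehyde-3-phosphate) + compound, at 57.5 uM final, 10 min RT; add substrate/coupling/AmpLite Red mix, 20 min RT; fluorescence ex 525/em 598 nm. Actives flag coupling-system interference.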
* marks the source's active call; other numbers are inactive results; ? = inconclusive; . = not tested or not shown; [ ] = another dose, or the depositor's remark. Unless noted, calls follow the shape of the dose curve; as a rule, active = well fitted curve in the direction sought with a large enough effect; inconclusive = small, poorly fitted or top-dose-only effect, or another doubt; inactive = no such curve, though single readings can be large; an effect the other way counts as inactive or inconclusive. % is scaled to controls: 0 for no effect and ±100 for the full control effect.

SMILES	Tau fluor cs	Tau FP inhib	Tau fibril ThT	USP1 inh	Coupling enz
O/C(=C\c1ccc2ccccc2n1)c1ccc(O)cc1O	?	0%	1.8µM*	28µM*	2
CN(Cc1ccccc1)C(=O)Cn1ncc2c3ccccc3n(Cc3cccc(Cl)c3)c2c1=O	-18%	-5%	-1%	?	.
CC(=O)N(\C=C/C=C/C=C1\Sc2ccccc2C1=O)c1ccccc1	?	?	6.3µM*	?	-6
O=S(=O)(Nc1ccccc1C(F)(F)F)c1ccc(N2CCCCS2(=O)=O)cc1	-1%	-1%	-5%	-11%	.
O=C1NC(=S)SC1=Cc1cc(Br)ccc1O	.	.	.	-18%	.
CCOC(=O)c1cc2c(ccn2C)n1CC(=O)N1CCN(c2cccc(C(F)(F)F)c2)CC1	-1%	-5%	-2%	-20%	-33*
Cc1[nH]c2ccccc2c1C(c1ccccc1)c1ccc(Cl)s1 (centres undefined)	7.1µM*[quencher]	?	?	-19%	.
CC(=NNc1nc2ccccc2s1)c1ccncn1	.	.	.	-5%	.
CCOc1cc(C(=O)Nc2ccc(-c3nnc4n3CCCCC4)cc2)cc(OCC)c1OCC	-3%	6%	3%	-23%	.
CC(C)(C)c1ccc(C(=O)N/C(=C\c2ccco2)C(=O)Nc2ccccc2C(=O)O)cc1	.	.	.	-20%	0
Cn1cc(-c2nc3cncnc3n(CCN)c2=O)c2ccccc21	.	.	.	.	-10
CC(=O)N1CCc2cc(Br)cc(S(=O)(=O)N3CCC(C(=O)Nc4cccc(C)c4C)CC3)c21	-22%	1%	-4%	-1%	.
CN1CCN(C2=C(Cl)C(=O)N(c3cccc(Cl)c3)C2=O)CC1	?	?	22µM*	-7%	-2
CCOC1=C/C(=C/c2c(N)n3nc(S(=O)(=O)CC)sc3nc2=O)C=CC1=O	-2%	11%	?	-20%	6
O=C(c1c(F)cccc1Cl)N(Cc1ccco1)C1CCS(=O)(=O)C1 (centres undefined)	.	.	.	-23%	.
Cc1ccc2c(c1)S/C(=C/c1ccc[n+](C)c1)N2CCO	-5%	-6%	?	-11%	1
Cn1c2ccccc2c(=O)n2c(=O)c3ccccc3cc12	-5%	-3%	-1%	.	-35*
Cc1ccccc1NS(=O)(=O)c1cc(C(=O)Nc2cccc([N+](=O)[O-])c2)ccc1C	14µM*[quencher]	-13%	?	-17%	1
CC/C=C\C/C=C\C/C=C\C/C=C\C/C=C\C/C=C\CCC(=O)NCC(=O)O	4%	8%	-4%	.	1
O=C(Nc1cccc(F)c1)C1CCN(S(=O)(=O)c2ccc3[nH]c4c(c3c2)CCCCC4)CC1	28µM*[quencher]	-2%	-13%	-25%	.
Cc1ccc(-n2ncc3c(Nc4cccc(C(F)(F)F)c4)ncnc32)cc1C	?	10µM*	15%	-2%	.
O=[N+]([O-])c1ccc(/C=N/Nc2nc(N3CCCC3)nc(N3CCCC3)n2)o1	-21%	-6%	18µM*	-20%	-6
Oc1ccccc1/C=N/Nc1cccc2cccnc12	13µM*[quencher]	15%	?	-11%	.
CSc1nc2ccc(NS(=O)(=O)c3ccccc3F)cc2s1	-11%	3%	-5%	-24%	1
Cc1ccc(C)c(NC(=O)Cn2cc(S(=O)(=O)NC(C)C)c(S(=O)(=O)NC(C)C)c2)c1	-2%	-11%	9%	-4%	.
SMILES	Tau fluor cs	Tau FP inhib	Tau fibril ThT	USP1 inh	Coupling enz
N#Cc1cccc(NC(=O)CSc2ccc3c4c(cccc24)C(=O)c2ccccc2-3)c1	?	-14%	?	-10%	-1
Cc1nnc(N/N=C/c2c(Cl)cccc2Cl)n1N	-4%	-6%	-12%	-20%	-7
CCC(C)NC(=O)Cn1c(=O)n(Cc2ccc(C(=O)NCc3ccccc3OC)cc2)c(=O)c2ccccc21 (centres undefined)	-26%	1%	5%	-26%	.
CCOC(=O)N1CCC2(CC1)C(C#N)=C(N)Oc1c2c(C)nn1-c1cccc(Cl)c1	?	-12%	22µM*	-16%	-6
Cc1ncc(CO)c2c1OC(C)(C)OC2	4%	5%	-1%	-10%	8
S=C(NCc1ccccc1)Nc1ccc2ccccc2c1	.	.	.	-22%	.
CC1(C)CC(=O)C2=C(C1)N(c1cccnc1)C(N)=C(C#N)C2c1cccs1 (centres undefined)	-20%	?	20µM*	-22%	-27
Cc1ccc(S(=O)(=O)Nc2cc3c(cc2NCc2ccccc2)n(C)c(=O)n3C)c(C)c1	?	?	18µM*	-27%	.
CCCCCCC(=O)Nc1nc(C)c(-c2csc(Nc3cc(OC)ccc3OC)n2)s1	?	?	?	?	-4
CCOc1ccc(NS(=O)(=O)c2ccc3[nH]cc(C(=O)NCC4CCCO4)c(=O)c3c2)cc1 (centres undefined)	?	?	?	-9%	-1
O=C(CN1C(=O)COc2ccc(S(=O)(=O)N3CCCC3)cc21)N1CCN(c2ccccc2F)CC1	-15%	-6%	-6%	-24%	.
CN(CC(=O)Nc1cccc(F)c1)C(=O)CNC(=O)Cc1cccc2ccccc12	.	.	.	-25%	.
COc1ccc(-c2coc3cc(O)ccc3c2=O)c(OC)c1O	-9%	2%	-10%	.	1
CCC(CO)Nc1ccc(-c2nn(C)c(=O)c3ccccc23)cc1[N+](=O)[O-] (centres undefined)	-20%	10%	25µM*	-20%	0
Cc1cccc(C(=O)OCC(=O)N(C)C(c2ccccc2)c2ccccc2)c1[N+](=O)[O-]	.	.	.	-17%	.
CCC(=O)Nc1ccc(Nc2nc(C)c([N+](=O)[O-])c(Nc3ccc(NC(=O)CC)cc3)n2)cc1	-28%	?	28µM*	-16%	-10
O=C(Nc1ccc(F)cc1)C(=O)C1C(=O)Nc2ccccc21 (centres undefined)	-13%	7%	?	-17%	-7
O=C(Cn1ccn(-c2cccc(Cl)c2)c(=O)c1=O)c1ccc(F)cc1	-3%	2%	-17%	0%	.
O=C(CSc1ncnc2c(-c3ccc(Cl)cc3)nsc12)c1ccccc1	?	?	18µM*	?	2
O=C(c1ccco1)[C@@H]1[C@@H]2C(=O)N(c3ccc(F)cc3)C(=O)[C@@H]2[C@H]2C=Cc3ccccc3N21	-25%	?	14µM*	?	-8
Cc1ccc(/C([O-])=C(/C(=S)Nc2ccc(SC(F)F)cc2)[n+]2ccccc2)cc1[N+](=O)[O-]	?	-5%	?	-25%	-31*
Nc1ccc2nc3c(=O)n(CCc4ccccc4)c(=O)[nH]c3nc2c1	?	?	.	16µM*	-20
Cc1[nH]c(N=Nc2ccccc2)nc1N=Nc1ccccc1	?	-1%	3.5µM*	-26%	-7
COc1ccccc1C(=O)Nc1ccccc1SCc1cc(=O)c2ccccc2[nH]1	-10%	-7%	-6%	-19%	.
CCOC(=O)C1CCN(c2nc(N)c3c(N)nc(SCC(=O)O)cc3c2C#N)CC1	-17%	?	?	?	-32*
CCOc1ccc(N(CC(=O)NCc2ccc(C)cc2)S(=O)(=O)c2c(C)noc2C)cc1	-11%	-11%	0%	-27%	.
Cc1cc(C)cc(NC(=O)Nc2cc(S(=O)(=O)N(C)C)ccc2C)c1	16µM*[quencher]	?	-13%	-10%	4
